PubChem BioAssay (NCATS)
Results filed as inconclusive are left out. Entries that show only a call come without a potency. Calls of active or inactive are those of the source. Calls follow the shape of the dose curve; as a rule, active = well fitted inhibition curve with a large enough effect; inconclusive = small, poorly fitted or top-dose-only effect; inactive = flat fitted curve, though single readings scatter.

Tests used:
Assay in all cases: qHTS profiling for inhibitors of Plasmodium falciparum proliferation (AID 504749); also: nearly all actives have a fitted effect of over 60% in size
Settings in all cases: P. falciparum in erythrocytes, SYBR Green DNA, 72 h; series mostly up to 28.7 µM
CP268 = test system: CP268
In short: (§1)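 Quantitative HTS: compounds pinned into medium, infected erythrocytes added (0.3% parasitemia, 2.5% hematocrit), 72 h culture at 37 C under 5% CO2. Saponin/Triton lysis with SYBR Green I, overnight RT, then fluorescence read.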

CP269 = test system: CP269
In short: as §1

CP286 = test system: CP286
In short: as §1

CP291 = test system: CP291
In short: as §1

CP297 = test system: CP297
In short: as §1

CP305 = test system: CP305
In short: as §1

CP315 = test system: CP315
In short: as §1

CP325 = test system: CP325
In short: as §1

CP329 = test system: CP329
In short: as §1

CP335 = test system: CP335
In short: as §1
Potency is read from the fitted curve at half-maximal effect.

SMILES	Potency (CP268)	Potency (CP269)	Potency (CP286)	Potency (CP291)	Potency (CP297)	Potency (CP305)	Potency (CP315)	Potency (CP325)	Potency (CP329)	Potency (CP335)
C#CCOc1ccc2c(C)cc(=O)oc2c1	inactive	inactive	inactive	inactive	inactive	inactive	inactive	inactive	inactive	inactive
CO[C@H]1C[C@@H]2CC[C@@H](C)[C@@](O)(O2)C(=O)C(=O)N2CCCC[C@H]2C(=O)O[C@H]([C@H](C)C[C@@H]2CC[C@@H](OCCO)[C@H](OC)C2)CC(=O)[C@H](C)/C=C(\C)[C@@H](O)[C@@H](OC)C(=O)[C@H](C)C[C@H](C)/C=C/C=C/C=C/1C	4.26 µM (active)	4.26 µM (active)	3.16 µM (active)	4.26 µM (active)	3.79 µM (active)	4.78 µM (active)	4.26 µM (active)	4.78 µM (active)	4.78 µM (active)	1510 nM (active)
CCCC(=O)Nc1ncnc2c1ncn2C1OC2COP(=O)(O)OC2C1OC(=O)CCC (stereo unspecified)	inactive	inactive	inactive	inactive	inactive	inactive	inactive	inactive	inactive	inactive
CCCCC(=O)O[C@]1(C(=O)CO)[C@H](C)C[C@H]2[C@@H]3CCC4=CC(=O)C=C[C@]4(C)[C@@]3(F)[C@@H](O)C[C@@]21C	inactive	inactive	inactive	inactive	inactive	inactive	inactive	inactive	inactive	–
CCOc1ccc2c(c1)C(C)=CC(C)(C)N2	inactive	inactive	inactive	inactive	inactive	inactive	inactive	inactive	inactive	–
C[C@@H]1CCC2[C@@H](C)[C@@H](O)O[C@@H]3O[C@@]4(C)CC[C@@H]1[C@@]23OO4 (stereo partly specified)	0.0038 µM (active)	0.0048 µM (active)	0.0025 µM (active)	0.0043 µM (active)	0.0048 µM (active)	0.0038 µM (active)	0.0067 µM (active)	0.0048 µM (active)	0.006 µM (active)	2.7 nM (active)
CC(=O)Oc1c(C)cc(OCC(O)CNC(C)C)c(C)c1C (stereo unspecified)	inactive	inactive	inactive	inactive	inactive	inactive	inactive	inactive	inactive	inactive
COC(=O)CCC(=O)CN	inactive	inactive	inactive	inactive	inactive	inactive	inactive	inactive	inactive	inactive
Oc1cc(O)c2c(c1)OC(c1ccc(O)c(O)c1)C(O)C2 (stereo unspecified)	inactive	inactive	inactive	inactive	inactive	inactive	inactive	inactive	inactive	–
CC1=C(/C=C/C(C)=C/C=C/C(C)=C/C=C/C=C(C)/C=C/C=C(C)/C=C/C2=C(C)C(=O)CCC2(C)C)C(C)(C)CCC1=O	inactive	inactive	inactive	inactive	inactive	inactive	inactive	inactive	inactive	inactive
Cc1c(C)c2c(c(C)c1O)CC[C@@](C)(CCC[C@@H](C)CCC[C@@H](C)CCCC(C)C)O2	inactive	inactive	inactive	inactive	inactive	inactive	inactive	inactive	inactive	inactive
C[C@]12O[C@H](C[C@]1(O)CO)n1c3ccccc3c3c4c(c5c6ccccc6n2c5c31)CNC4=O	0.536 µM (active)	0.269 µM (active)	0.224 µM (active)	0.338 µM (active)	0.379 µM (active)	0.601 µM (active)	0.426 µM (active)	0.536 µM (active)	0.426 µM (active)	239 nM (active)
CC(NNC(=O)c1ccccc1)c1ccccc1 (stereo unspecified)	inactive	inactive	inactive	inactive	inactive	inactive	inactive	inactive	inactive	inactive
O=CCCCC=O	inactive	inactive	inactive	inactive	inactive	inactive	inactive	inactive	inactive	–
O=C1C(=O)c2ncccc2-c2cccnc21	1.51 µM (active)	1.2 µM (active)	1 µM (active)	1.69 µM (active)	1.07 µM (active)	1.2 µM (active)	2.69 µM (active)	1.9 µM (active)	1.2 µM (active)	536 nM (active)
